Experiments:
[1] = test system: Human papillomavirus type 1a protein E7 (residues 44-93); experiment: small molecules binding HPV E7 44-93 – biochemical, small-molecule microarray, residues 44-93, 635 nm fluorescence, primary screen (AID 1108); conditions: fluorescence 635 nm, higher = more signal;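 also: E7 fragment applied at 1 µg/mL in TBST for 1 h at 4 C; score combines spot fluorescence with its signal to noise ratio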
[2] = hepatitis C replication reporter changes, two-sided – Huh7 cells, luciferase reporter, HCV replication inhibitor project, primary screen (AID 1109); conditions: Huh7 HCV replicon luciferase reporter, 48 h; higher = more signal;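 also: huh7 hepatoma cells harbouring a luciferase neomycin HCV replicon reporter; luciferase luminescence as measure of HCV replicon replication; test concentration not given here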
[3] = biological target: Left-right determination factor 2 (Homo sapiens) (UniProt O00292); experiment: small molecules binding LEFTY2 protein – biochemical, small-molecule microarray, 635 nm fluorescence scan, primary screen (AID 1110); conditions: higher = more signal
Chain of Left-right determination factor 2 (Homo sapiens) (O00292 whole entry, looked up): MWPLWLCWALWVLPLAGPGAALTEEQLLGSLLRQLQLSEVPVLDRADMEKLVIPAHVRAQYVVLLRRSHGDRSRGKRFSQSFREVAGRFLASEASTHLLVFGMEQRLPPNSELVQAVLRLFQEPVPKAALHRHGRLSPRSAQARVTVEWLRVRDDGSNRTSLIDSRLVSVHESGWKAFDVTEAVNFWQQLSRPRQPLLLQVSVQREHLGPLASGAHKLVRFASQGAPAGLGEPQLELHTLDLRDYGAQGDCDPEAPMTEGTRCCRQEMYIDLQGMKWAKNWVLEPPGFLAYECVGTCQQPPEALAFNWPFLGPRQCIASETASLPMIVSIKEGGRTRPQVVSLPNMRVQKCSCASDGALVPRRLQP

[4] = biological target: Calmodulin-1 (Homo sapiens) (UniProt P0DP23); experiment: small molecules binding calmodulin-1 with EGTA – biochemical, small-molecule microarray, Cy5-labelled CALM1, profiling panel (AID 1111); conditions: Cy5-CALM1 binding fluorescence, higher = more signal;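 also: labelled calmodulin applied in Tris saline Tween buffer holding calcium plus EGTA and DTT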
[5] = biological target: Calmodulin-1 (Homo sapiens) (UniProt P0DP23); experiment: small molecules binding Ca-loaded calmodulin-1 – biochemical, small-molecule microarray, Cy5-labelled CALM1, plus calcium, artefact control for SMM control-protein annotation, profiling panel (AID 1112); conditions: Cy5-CALM1 binding fluorescence, higher = more signal;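 also: score merges spot fluorescence with signal to noise from triplicate slides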
[6] = probe aWnt5a binding to arrayed compounds – biochemical, biotinylated probe, 635/667 nm fluorescence, primary screen (AID 1113); conditions: small-molecule microarray, higher = more signal;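 also: score merges 667 nm fluorescence intensity with signal-to-noise per printed feature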
[7] = probe aShh binding to arrayed compounds – biochemical, biotinylated probe, 635/667 nm fluorescence, primary screen (AID 1114); conditions: small-molecule microarray, higher = more signal;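 also: probe is biotin-labelled aShh protein from a stem cell growth factor screen; measures binding of labelled protein to compounds printed on the slide; score merges feature fluorescence at 667 nm with signal-to-noise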
[8] = probe aNog binding to arrayed compounds – biochemical, biotinylated probe, 635/667 nm fluorescence, primary screen (AID 1115); conditions: small-molecule microarray, higher = more signal;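 also: probe is biotinylated aNog protein used at 0.15 µg/mL for 1 h at 4 C; z-score combines 667 nm fluorescence of each spot with its signal to noise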
[9] = biological target: Torsin-1A-interacting protein 1 (Homo sapiens) (UniProt Q5JTV8); experiment: compound microarray binding of lysate hLAP1 – cell lysate, small-molecule microarray, COS7 lysate, 635/667 nm fluorescence, primary screen (AID 1116); conditions: 635 nm fluorescence, higher = more signal
Chain of Torsin-1A-interacting protein 1 (Homo sapiens) (Q5JTV8 whole entry, looked up): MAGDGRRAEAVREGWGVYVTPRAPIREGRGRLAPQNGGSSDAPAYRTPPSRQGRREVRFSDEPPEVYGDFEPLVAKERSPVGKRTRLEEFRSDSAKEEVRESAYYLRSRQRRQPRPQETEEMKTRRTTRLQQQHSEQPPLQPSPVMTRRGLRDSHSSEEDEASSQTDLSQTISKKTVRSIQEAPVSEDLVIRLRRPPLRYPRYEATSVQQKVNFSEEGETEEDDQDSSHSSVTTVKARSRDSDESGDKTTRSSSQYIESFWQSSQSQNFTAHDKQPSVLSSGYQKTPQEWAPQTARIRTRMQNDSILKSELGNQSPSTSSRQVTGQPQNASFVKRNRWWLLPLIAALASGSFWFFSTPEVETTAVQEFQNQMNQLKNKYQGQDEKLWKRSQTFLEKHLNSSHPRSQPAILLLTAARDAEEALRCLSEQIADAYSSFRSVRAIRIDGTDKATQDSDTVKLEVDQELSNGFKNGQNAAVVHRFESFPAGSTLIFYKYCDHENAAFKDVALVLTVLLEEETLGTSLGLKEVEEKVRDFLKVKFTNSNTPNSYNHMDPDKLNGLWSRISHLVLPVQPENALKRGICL

[10] = biological target: Alpha-bungarotoxin (Bungarus multicinctus) (UniProt P60615); experiment: compounds binding labelled alpha-BTX control protein – biochemical, small-molecule microarray, Alexa647 label, 635/667 nm fluorescence, artefact control for SMM control protein annotation, profiling panel (AID 1117); conditions: alpha-BTX-A647 binding fluorescence, higher = more signal
Chain of Alpha-bungarotoxin (Bungarus multicinctus) (P60615 whole entry, looked up): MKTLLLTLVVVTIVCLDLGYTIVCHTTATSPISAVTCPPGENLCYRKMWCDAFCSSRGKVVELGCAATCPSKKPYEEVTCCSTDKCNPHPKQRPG

Structure (SMILES)	composite z-score [1]	z-score [2]	composite z-score [3]	composite z-score [4]	composite z-score [5]	composite z-score [6]	composite z-score [7]	composite z-score [8]	composite z-score [9]	composite z-score [10]
CC[C@@H]1C=C(C(=O)O)[C@H](c2ccc(C)cc2)N1S(=O)(=O)c1ccc(C)cc1	0.878	-0.315	-0.925	0.846	0.515	-0.096	0.0048	-0.126	0.24	0.671
COc1ccc([Si](C)(C)[C@@H]2[C@@H](CCn3cc(CCO)nn3)O[C@]3(C(=O)N(Cc4cccc(N5C(=O)c6cccc7cccc5c67)c4)c4ccccc43)[C@H]2C)cc1	1.37	-5.22	-0.0227	0.911	0.506	-0.0256	-0.0192	0.406	0.868	0.664
CCOC(=O)C[C@H]1[C@H](OC(=O)c2ccc(C(=O)c3ccccc3)cc2)[C@@H](NC(=O)c2ccccc2)c2cc(OCCCO)ccc2N1C(=O)c1ccccc1	1.09	-1.33	0.224	0.461	0.168	0.0102	-0.0769	-0.234	0.63	0.872
COC(=O)[C@@]1(CCC(=O)OC(C)(C)C)N=C(c2ccc(OCCCO)cc2)O[C@H]1c1ccccc1	0.255	-1.79	-0.211	0.0108	-0.181	-0.0161	0.351	0.711	0.692	0.629
COC(=O)[C@@]1(Cc2ccccc2)[C@H]2c3cc(C(=O)N(C)C)n(CCc4c[nH]c5ccc(O)cc45)c3C[C@H]2CN1C(=O)c1ccccc1	1.32	-2.07	-0.119	1.2	0.0493	0.0031	-0.0146	0.843	1.48	0.194
[N-]=[N+]=Nc1ccccc1C[C@@]1(C(=O)N2CCCCC2)N=C(c2ccc(OCCCO)cc2)O[C@@H]1c1ccccc1N=[N+]=[N-]	0.869	-2.71	-0.145	1.6	1.04	0.151	0.778	0.353	0.71	2.09
NCCCCCNC(=O)[C@H]1C[C@H]2C(=O)N[C@@H](Cc3ccccc3)C(=O)N2[C@H]1c1cccc(OCCO)c1	0.509	-0.82	0.115	1.85	1.06	0.0328	0.246	0.296	2.09	2.07
CC(C)[Si](C#C[Si](C(C)C)(C(C)C)C(C)C)(O[C@H](C)c1cn(Cc2ccccc2)nn1)C(C)C	1.2	0.16	0.409	0.634	0.142	-0.0893	-0.221	-0.33	0.182	0.717
Cc1ccc(S[C@]2(C(=O)NCC(C)C)CC(=O)N(Cc3cc(C(F)(F)F)cc(C(F)(F)F)c3)[C@@H]2c2ccc(CO)cc2)cc1	-0.716	-0.297	-0.419	-0.909	-0.468	0.168	-0.153	-0.468	0.489	-0.0201
C=CCC(OC(C)=O)[C@@H]1[C@@H](N(Cc2cc3ccccc3o2)C(=O)Cc2ccc(OC)cc2)c2cc(OCCCO)ccc2N1C(=O)c1ccc2ccccc2c1 (stereo not given in full)	0.0806	-0.359	-0.0999	-0.428	0.174	-0.0754	0.0062	-0.125	0.0296	-0.396
C=C(C(=O)CC[C@H](OC(C)=O)c1ccccc1OCCO)C(C)C	-0.949	-4.51	-0.343	-0.296	-1.33	-0.119	-0.352	-0.124	4.35	-0.423
CC(C)CNC(=O)[C@@]1(Cc2ccccc2I)c2ccccc2C(=O)N(Cc2ccccc2C(F)(F)F)[C@H]1c1ccc(CO)cc1	0.476	-0.908	-1.3	-0.512	-0.157	-0.176	1.98	0.978	0.146	-0.124
CC(C)(C)OC(=O)CC[C@@]1(C(=O)N2CCCCC2)N=C(c2ccc(OCCCO)cc2)O[C@@H]1c1ccccc1	1.44	-1.49	0.0209	1.72	-0.0506	0.168	0.476	0.414	0.774	0.873
CC(C)Cc1ccc(CN2CC[C@@H](N)C2)cc1	-2.06	-4.41	-0.669	-0.387	0.36	-0.274	-0.147	0.023	-1.24	-0.118
CC=CC(O)C1C=CC2C(=O)N(C)C(=O)C2N1N(c1ccccc1)c1ccccc1 (stereo not given)	-1.28	-0.332	0.36	-0.54	-1.3	-0.104	-0.0769	-0.0281	1.13	0.721
CCCCC(=C=CC[C@@H](O)c1ccc(CO)o1)CCO	0.378	-0.379	0.38	-0.111	-0.641	-0.0462	0.365	-0.158	0.148	-0.168
O=C(NC1CC1)[C@@H]1c2ccccc2C(=O)N(Cc2cc(F)cc(C(F)(F)F)c2)[C@H]1c1ccc(CO)cc1	0.558	-0.509	-1.05	-0.768	-0.628	-0.161	-0.0709	0.0308	0.0706	-0.405
COCCOC(=O)N1C(=O)[C@@]2(c3ccccc31)[C@H](C(=O)N1CCCCCCC1)[C@H]1C(=O)O[C@H](c3ccccc3)[C@H](c3ccccc3)N1[C@@H]2c1ccc(OCCO)cc1	1.63	-2.07	1.91	3.2	1.76	1.65	3.65	3.67	5.73	4.02

Structure (SMILES)	composite z-score [1]	z-score [2]	composite z-score [3]	composite z-score [4]	composite z-score [5]	composite z-score [6]	composite z-score [7]	composite z-score [8]	composite z-score [9]	composite z-score [10]
COc1cc(CO)cc(I)c1O[C@H]1C=C(C(=O)NCCO)C[C@@H](NC[C@@H]2CCCO2)[C@@H]1O	1.33	-0.695	0.187	-0.0113	-0.732	-0.096	-0.304	-0.267	1.13	0.693
CCCC[C@H]1C[C@@H]1[C@@H]1N(P(=O)(c2ccccc2)c2ccccc2)C[C@@](O)(c2ccccc2)CC12CC2	0.713	-2.71	-1.06	1.96	1.03	0.145	0.149	-0.753	0.727	0.217
COCCCNC(=O)[C@]1(Cc2ccccc2)N=C(c2ccc(OCCCO)cc2)O[C@@H]1c1ccccc1CN=[N+]=[N-]	0.128	-2.18	-0.254	1.02	0.562	0.116	0.585	0.918	2.48	0.315
CCOC(=O)C1=CC[C@@H](c2ccccc2)N(S(=O)(=O)c2ccc(C)cc2)[C@H]1c1ccc(CC)cc1	1.4	-1.8	0.353	1.21	0.511	-0.0384	-0.264	0.733	0.331	0.569
CC(=O)n1cc(C(O)C2C=CC3C(=O)NC(=O)C3N2Nc2ccccn2)c2ccccc21 (stereo not given)	-0.0484	-0.75	0.0729	-0.2	-0.36	-0.124	-0.138	-0.0615	-0.19	0.751
COc1cc2c(cc1O)C(c1cccs1)N(Cc1ccc([N+](=O)[O-])o1)CC2 (stereo not given)	0.665	-0.213	-0.333	1.5	0.33	-0.0303	0.155	1.19	-0.194	0.766
COC(=O)[C@@]1(Cc2ccc(F)cc2)[C@H]2c3cc(C(=O)N(C)C)n(Cc4ccc(C)o4)c3C[C@H]2CN1C(=O)c1ccccc1	-0.0043	-0.8	-1.14	1.81	-0.969	0.749	1.85	3.48	5.2	-1.73
CCOC(=O)C[C@H]1[C@H](OC(=O)c2ccc(C(=O)c3ccccc3)cc2)[C@@H](NC(=O)Cc2ccc(OC)cc2)c2cc(OCCCO)ccc2N1C(=O)c1ccc2ccccc2n1	0.998	-0.873	0.816	0.985	0.336	-0.131	-0.0709	-0.526	0.566	0.738
C=CCN(Cc1ccccc1)C(=O)C(c1cccs1)N(C(=O)/C=C\C(=O)O)c1ccc(CCOCCO)cc1 (stereo not given)	-0.774	0.386	-2.57	-0.722	0.665	-0.191	-0.138	-0.242	-0.678	-1.84
CS(=O)(=O)CCOC(=O)C1=CC(CCCO)=CC(C2CC2)N(Cc2cc3c(cc2Br)OCO3)C=C1C(=O)OCCS(C)(=O)=O (stereo not given)	1.07	-1.2	-0.0224	0.331	-0.0113	-0.0192	-0.0035	0.357	1.11	0.598
COCC(=C=CC[C@H](O)c1cccc(OCCO)c1)CCO	1.02	-0.119	0.0075	-0.488	-0.487	-0.127	-0.156	0.0395	-0.0815	-0.113
COc1ccc(C(O)C2C=CC3C(=O)N(C)C(=O)C3N2NC(=O)OC(C)(C)C)c2ccccc12 (stereo not given)	1.5	-1.45	-0.107	1.56	0.47	0.246	0.275	1.8	0.163	1.17
O=C1O[C@@H](c2ccccc2)[C@@H](c2ccccc2)N2[C@@H](c3ccccc3OCCO)[C@]3(C(=O)Nc4ccc(C#CC5(O)CCCCCC5)cc43)[C@@H](C(=O)N3CCN(c4ncccn4)CC3)[C@H]12	1.38	-2.29	0.409	0.586	0.671	-0.0165	-0.0234	0.118	1.5	0.894
O=C1C2C=CC(C(O)c3ccc(F)cc3)N(Nc3ccc([N+](=O)[O-])cc3)C2C(=O)N1c1ccccc1 (stereo not given)	0.883	-1.03	-0.424	1.76	0.554	0.155	0.294	0.0676	0.733	1.76
Cc1ccc(C2C3C(=O)CC4C(=O)N(c5ccccc5)C(=O)C4C3CN2S(=O)(=O)c2ccc(C)cc2)cc1 (stereo not given)	0.808	-0.418	0.0699	1.33	0.531	0.374	0.343	-0.308	1.66	0.644
O=C(NCCN1CCOCC1)[C@@H]1c2ccccc2C(=O)N(Cc2cc(C(F)(F)F)cc(C(F)(F)F)c2)[C@H]1c1ccc(CO)cc1	1.35	-1.16	-0.775	-0.253	-0.198	-0.0161	0.123	0.0763	-0.729	2.1
COC(=O)[C@@]1(Cc2ccc(OC)cc2)[C@H]2c3cc(C(=O)N4CCCC4)n(CCSCCO)c3C[C@H]2CN1C(=O)c1ccccc1	1.37	-1.48	-0.641	1.66	0.644	0.151	0.0039	2.04	1.01	1.22
CCCCN1CC=CC23O[C@@H]4/C=C\CCCOC(=O)C4[C@H]2C(=O)N(CCCO)[C@@H]3C1=O (stereo not given in full)	0.498	-0.381	-1.08	-0.692	-0.298	-0.124	-0.0211	0.13	2.1	-0.803

From PubChem BioAssay
